# Measurements: PubChem BioAssay (NCI)
# Compounds without any hit were thinned out: in the full panel of roughly 83,000, 20% have a hit.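 Cells were grown in 96-well plates and exposed to the test compound at a single concentration for 48 hours; results are reported as percent growth, with values below 10 considered active.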 Unmarked numbers belong to inactive results. The source made the active and inactive calls.
# Assays:
# Experiment in all cases: NCI-60 one-dose screen, 48 h (100 = growth as untreated, 0 = no growth, -100 = all killed)
# Details in all cases: 10 µM
# [1] = tested on: NCI-H23 lung
# [2] = tested on: NCI-H226 lung
# [3] = tested on: NCI-H322M lung
# [4] = tested on: HOP-62 NSCLC
# [5] = tested on: NCI-H460 lung
# [6] = tested on: NCI-H522 lung
# [7] = tested on: A549/ATCC NSCLC
# [8] = tested on: 786-0 renal
# [9] = tested on: COLO 205 colon
# [10] = tested on: DU-145 prostate
# [11] = tested on: K-562 leukemia
# [12] = tested on: MALME-3M melanoma
# [13] = tested on: MDA-MB-231 breast
# [14] = tested on: RXF 393 renal
# [15] = tested on: SF-268 CNS
# [16] = tested on: SF-295 CNS
# [17] = tested on: SF-539 CNS
# [18] = tested on: UACC-257 melanoma
# [19] = tested on: M14 melanoma
# [20] = tested on: HCT-15 colon
SMILES,growth [1] [%],growth [2] [%],growth [3],growth [4],growth [5],growth [6],growth [7],growth [8],growth [9],growth [10],growth [11],growth [12],growth [13],growth [14],growth [15] [%],growth [16],growth [17],growth [18],growth [19],growth [20]
N#CC1=C(Nc2ccccc2Cl)SC(c2ccccc2O)NC1=O (stereo not given),112,120,114%,115%,121%,1.13% (active),56.4%,114%,121%,117%,102%,116%,113%,121%,112,113%,99.6%,37.1%,109%,119%
O=C(Nc1cccc(-n2cc(-c3ccncc3)c(-c3cc(O)cc(Cl)c3)n2)c1)c1ccc(N2CCOCC2)c(C(F)(F)F)c1,15.4,94.7,43.5%,-2.19% (active),-26% (active),18.8%,9.62% (active),36.6%,80.5%,38%,-15.5% (active),-26.9% (active),-48% (active),-45.6% (active),52.7,-35.4% (active),2.4% (active),9.38% (active),-20.7% (active),6.25% (active)
C[C@]12CC[C@@H]3c4ccc(O)cc4C[C@@H](O)[C@H]3[C@@H]1CC[C@@H]2O,110,101,102%,108%,108%,106%,94.6%,105%,119%,110%,105%,102%,107%,110%,109,112%,96.5%,88.6%,105%,102%
O=C(Nc1cccc(-n2cc(-c3ccncc3)c(-c3ccc(O)c(Cl)c3)n2)c1)c1ccc(N2CCOCC2)c(C(F)(F)F)c1,42.2,85.8,44.5%,41.5%,11.6%,35.6%,22.9%,8.9% (active),51.2%,62.7%,3.17% (active),21.3%,-30.5% (active),-8.59% (active),63.2,-39.7% (active),-28% (active),60.1%,36.8%,16.6%
CCOC(=O)N1C/C(=C/c2ccc(OC)cc2)C(=O)/C(=C/c2ccc(OC)cc2)C1,46.3,23.8,71.1%,29.5%,42%,39%,21.4%,-2.34% (active),24.5%,17.7%,-2.17% (active),34.2%,30.6%,-44.4% (active),38.2,24.5%,39.4%,42.9%,-40.8% (active),3.06% (active)
COc1ccc(S(=O)(=O)Nc2c(/C=C\c3cc(OC)c(OC)c(OC)c3)ccc(OC)c2O)cc1,33.1,12.9,40.5%,49.1%,6.2% (active),-47.6% (active),15.6%,9.56% (active),3.21% (active),-16.7% (active),12.3%,61.5%,5.46% (active),33.5%,13.3,3.31% (active),-28.9% (active),32.4%,2.65% (active),7.33% (active)
Cc1cc(=O)[nH]c(N/N=C/c2ccccc2O)n1,78.6,91,-5.84% (active),61.3%,23.3%,77.3%,33.1%,93.4%,49.2%,78.8%,59.9%,35.1%,76.6%,90%,39.1,43.2%,96.8%,88%,29.9%,40.7%
COc1cc(/C=N/NC(=O)c2ccccc2Nc2cccc(C(F)(F)F)c2)cc(OC)c1OC,45.3,36.9,47%,133%,-17.6% (active),4.06% (active),15%,177%,54.4%,-22.6% (active),12.3%,11.5%,28.5%,4.73% (active),20.4,-14.8% (active),-0.572% (active),49.6%,177%,7.05% (active)
O=C(Nc1cccc(Cl)c1)Nc1nccs1,94.7,99.6,92.6%,94.6%,98.9%,7.88% (active),28.6%,95.6%,126%,114%,85.8%,93.5%,93.2%,103%,107,97.6%,88.4%,-10.8% (active),89.3%,86.2%
CCOC(=O)C1CCc2c(ccc3ccccc23)N1CCC#N (stereo not given),89.7,98.7,85.7%,101%,109%,93.3%,104%,100%,119%,111%,55.5%,80.2%,91.5%,89%,113,88%,110%,104%,93.3%,91.9%
O=C1N=NC2=C1c1c3ccccc3c(O)n1CC2,96.7,105,98.9%,91.6%,110%,-36.3% (active),45.1%,101%,129%,121%,93%,109%,107%,106%,108,99.4%,94.9%,8.27% (active),93.2%,113%
CSC1=NCCCC1,112,97.3,113%,112%,108%,102%,102%,111%,113%,118%,104%,109%,123%,108%,109,110%,111%,100%,108%,101%
CCN(CC)CCNC(=O)c1ccc(NC(C)=O)cc1,94.5,110,105%,103%,113%,111%,98.5%,108%,112%,119%,99.2%,103%,91.8%,109%,109,104%,107%,117%,109%,101%
COC(=O)C1=NNC(=S)N(c2cc(C)[nH]n2)C(=O)C1,99.1,99.7,94.5%,115%,111%,103%,106%,96.9%,116%,107%,93.7%,93.2%,110%,111%,102,96.3%,102%,100%,102%,102%
Cc1ccc(NC(=O)Nc2cccnc2)cc1NC(=O)Nc1cccnc1,88.4,95.3,100%,117%,85.9%,-37.3% (active),30.8%,94.8%,118%,98.2%,57.4%,102%,92.8%,82.7%,96.8,77.9%,87.5%,10.9%,91.6%,84%
